Source: ChEMBL document CHEMBL1961873, “Compounds: GSK PKIS; Assays: Nanosyn kinase panel” (2012)

Tests used:
[1] = molecular target: Serine/threonine-protein kinase pim-2 (Homo sapiens) (UniProt Q9P1W9); settings: at 1 µM;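 further: each value is a mean of the inhibition measurements against the kinase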
[2] = molecular target: Serine/threonine-protein kinase pim-3 (Homo sapiens) (UniProt Q86V86); settings: at 0.1 µM
[3] = molecular target: Serine/threonine-protein kinase pim-3 (Homo sapiens) (UniProt Q86V86); settings: at 1 µM
[4] = molecular target: T1, MAP kinase-activated protein kinase 5 (Homo sapiens) (UniProt Q8IW41); settings: at 0.1 µM
T1 sequence (whole entry): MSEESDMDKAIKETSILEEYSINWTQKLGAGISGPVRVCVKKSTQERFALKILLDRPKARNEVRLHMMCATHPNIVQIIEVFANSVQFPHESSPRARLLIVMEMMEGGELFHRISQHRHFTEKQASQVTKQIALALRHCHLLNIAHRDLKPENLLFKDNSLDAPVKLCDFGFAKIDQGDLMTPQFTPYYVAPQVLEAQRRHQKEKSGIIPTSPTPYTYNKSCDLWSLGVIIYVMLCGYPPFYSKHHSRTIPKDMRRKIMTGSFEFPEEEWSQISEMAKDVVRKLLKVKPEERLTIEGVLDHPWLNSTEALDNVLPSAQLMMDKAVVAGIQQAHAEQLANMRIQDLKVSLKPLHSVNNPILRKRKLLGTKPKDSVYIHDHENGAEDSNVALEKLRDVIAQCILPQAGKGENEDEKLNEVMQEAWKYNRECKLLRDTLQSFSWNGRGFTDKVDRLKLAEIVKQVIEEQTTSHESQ

[5] = molecular target: T1, MAP kinase-activated protein kinase 5 (Homo sapiens); settings: at 1 µM
[6] = molecular target: Serine/threonine-protein kinase SIK1 (Homo sapiens) (UniProt P57059); settings: at 0.1 µM
Chain of Serine/threonine-protein kinase SIK1 (Homo sapiens) (P57059 whole entry): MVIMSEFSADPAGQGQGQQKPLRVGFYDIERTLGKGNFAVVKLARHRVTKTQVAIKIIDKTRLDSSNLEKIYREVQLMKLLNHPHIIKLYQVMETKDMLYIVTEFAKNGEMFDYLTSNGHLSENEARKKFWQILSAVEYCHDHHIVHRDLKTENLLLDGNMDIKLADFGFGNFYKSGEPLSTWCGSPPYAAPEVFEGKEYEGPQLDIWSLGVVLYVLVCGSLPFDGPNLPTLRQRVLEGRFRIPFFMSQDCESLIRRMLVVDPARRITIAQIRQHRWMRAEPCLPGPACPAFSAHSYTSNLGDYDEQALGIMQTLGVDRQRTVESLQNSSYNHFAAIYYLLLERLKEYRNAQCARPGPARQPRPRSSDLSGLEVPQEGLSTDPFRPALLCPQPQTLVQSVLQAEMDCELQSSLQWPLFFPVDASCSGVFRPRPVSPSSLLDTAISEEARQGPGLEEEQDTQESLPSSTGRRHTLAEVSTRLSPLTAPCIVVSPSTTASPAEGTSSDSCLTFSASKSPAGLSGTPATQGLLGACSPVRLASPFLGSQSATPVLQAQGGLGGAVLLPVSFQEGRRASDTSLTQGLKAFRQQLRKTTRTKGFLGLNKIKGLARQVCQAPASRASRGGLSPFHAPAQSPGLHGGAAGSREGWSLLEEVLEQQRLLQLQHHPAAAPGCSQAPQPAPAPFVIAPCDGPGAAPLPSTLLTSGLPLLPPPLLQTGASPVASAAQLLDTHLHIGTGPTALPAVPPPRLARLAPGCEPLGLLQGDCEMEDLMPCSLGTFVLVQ

[7] = molecular target: Serine/threonine-protein kinase SIK1 (Homo sapiens) (UniProt P57059); settings: at 1 µM
[8] = molecular target: Serine/threonine-protein kinase SIK2 (Homo sapiens) (UniProt Q9H0K1); settings: at 0.1 µM
Chain of Serine/threonine-protein kinase SIK2 (Homo sapiens) (Q9H0K1 whole entry, looked up): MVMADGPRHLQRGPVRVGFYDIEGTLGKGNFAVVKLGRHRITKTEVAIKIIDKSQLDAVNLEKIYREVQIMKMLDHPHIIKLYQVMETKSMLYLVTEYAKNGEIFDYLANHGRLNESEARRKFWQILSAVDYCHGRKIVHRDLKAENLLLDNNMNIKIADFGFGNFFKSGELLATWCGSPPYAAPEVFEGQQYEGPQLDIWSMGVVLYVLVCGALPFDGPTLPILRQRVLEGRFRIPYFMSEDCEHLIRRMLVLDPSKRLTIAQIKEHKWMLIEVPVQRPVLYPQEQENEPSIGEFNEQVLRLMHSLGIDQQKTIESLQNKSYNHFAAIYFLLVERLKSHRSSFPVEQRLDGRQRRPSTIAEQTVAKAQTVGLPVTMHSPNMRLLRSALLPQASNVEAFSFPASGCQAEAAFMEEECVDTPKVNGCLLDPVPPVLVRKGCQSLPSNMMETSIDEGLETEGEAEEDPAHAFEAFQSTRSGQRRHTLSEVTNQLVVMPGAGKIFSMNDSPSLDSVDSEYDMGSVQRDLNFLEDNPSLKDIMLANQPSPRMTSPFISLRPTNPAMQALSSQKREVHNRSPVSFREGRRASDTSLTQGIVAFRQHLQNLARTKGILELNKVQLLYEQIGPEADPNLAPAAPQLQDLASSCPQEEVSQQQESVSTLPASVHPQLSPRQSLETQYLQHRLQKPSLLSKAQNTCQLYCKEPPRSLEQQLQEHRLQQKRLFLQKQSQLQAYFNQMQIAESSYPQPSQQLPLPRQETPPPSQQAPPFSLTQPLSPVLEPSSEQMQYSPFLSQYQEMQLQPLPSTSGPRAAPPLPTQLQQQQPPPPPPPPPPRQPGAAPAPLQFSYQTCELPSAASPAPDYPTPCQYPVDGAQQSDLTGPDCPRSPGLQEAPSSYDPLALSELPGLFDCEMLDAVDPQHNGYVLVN

[9] = molecular target: Serine/threonine-protein kinase SIK2 (Homo sapiens) (UniProt Q9H0K1); settings: at 1 µM
[10] = molecular target: T2, Serine/threonine-protein kinase TBK1 (Homo sapiens) (UniProt Q9UHD2); settings: at 0.1 µM;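 further: values are the mean TBK1 inhibition, taken from the GSK PKIS screening data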
T2 sequence (whole entry): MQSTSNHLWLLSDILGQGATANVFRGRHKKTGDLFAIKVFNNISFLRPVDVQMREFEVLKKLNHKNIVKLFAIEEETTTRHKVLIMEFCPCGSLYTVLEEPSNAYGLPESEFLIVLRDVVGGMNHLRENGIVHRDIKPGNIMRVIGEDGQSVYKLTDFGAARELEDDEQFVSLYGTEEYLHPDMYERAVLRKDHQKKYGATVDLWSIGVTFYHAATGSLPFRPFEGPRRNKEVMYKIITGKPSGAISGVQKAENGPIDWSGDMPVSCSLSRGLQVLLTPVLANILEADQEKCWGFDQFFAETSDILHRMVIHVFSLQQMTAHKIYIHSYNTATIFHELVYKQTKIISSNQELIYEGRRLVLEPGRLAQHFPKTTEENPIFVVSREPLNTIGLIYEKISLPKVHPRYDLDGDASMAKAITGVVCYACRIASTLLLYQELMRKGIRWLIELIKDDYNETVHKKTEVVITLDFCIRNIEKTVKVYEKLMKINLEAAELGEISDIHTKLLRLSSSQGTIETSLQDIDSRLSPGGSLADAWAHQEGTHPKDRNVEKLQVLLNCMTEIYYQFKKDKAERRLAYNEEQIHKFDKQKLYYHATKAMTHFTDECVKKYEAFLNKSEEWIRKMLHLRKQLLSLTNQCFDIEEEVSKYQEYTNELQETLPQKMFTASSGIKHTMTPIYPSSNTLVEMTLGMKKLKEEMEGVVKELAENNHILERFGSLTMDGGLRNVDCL

Chain of Serine/threonine-protein kinase pim-2 (Homo sapiens) (Q9P1W9 whole entry, looked up): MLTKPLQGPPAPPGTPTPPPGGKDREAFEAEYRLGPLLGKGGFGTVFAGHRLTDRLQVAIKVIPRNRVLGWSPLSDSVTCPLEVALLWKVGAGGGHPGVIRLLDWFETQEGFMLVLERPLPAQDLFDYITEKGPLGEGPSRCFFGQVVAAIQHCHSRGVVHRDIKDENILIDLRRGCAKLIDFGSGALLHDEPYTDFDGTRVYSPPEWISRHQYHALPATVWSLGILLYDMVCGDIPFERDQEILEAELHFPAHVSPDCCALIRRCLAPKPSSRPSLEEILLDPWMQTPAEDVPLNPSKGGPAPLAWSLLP

| SMILES | inhibition [1] [%] | inhibition [2] [%] | inhibition [3] [%] | inhibition [4] [%] | inhibition [5] [%] | inhibition [6] [%] | inhibition [7] [%] | inhibition [8] [%] | inhibition [9] [%] | inhibition [10] [%] |
| --- | --- | --- | --- | --- | --- | --- | --- | --- | --- | --- |
| COc1cc(C=NNc2ncnc3c2cnn3-c2ccccc2)ccc1O | 2.11 | -0.48 | -0.21 | 0.22 | -0.53 | 5.32 | 18.5 | 7.72 | 20.4 | 3.55 |
| CC1=C(C(=O)Nc2ccc3[nH]ncc3c2)C(c2ccc(F)cc2)NC(=O)N1 (stereo unspecified) | -0.13 | 0.21 | -0.69 | 2.17 | 0.76 | 0.84 | 3.8 | 3.04 | 1.13 | 2.82 |
| CC1=C(C(=O)Nc2ccc3[nH]ncc3c2)C(c2ccc3ccccc3c2)CC(=O)N1 (stereo unspecified) | 0.77 | -0.19 | 0.74 | 0.65 | 1.3 | 4.02 | 1.28 | 5.77 | 4.09 | -1.92 |
| CS(=O)(=O)Nc1ccc(N/C=C2\C(=O)Nc3ccccc32)cc1 | 0.67 | 0.5 | 2.02 | -0.78 | -0.07 | – | 2.58 | 4.05 | -6.11 | 0.52 |
| COc1cc2ncn(-c3cc(O[C@@H](C)c4ccccc4Cl)c(C(N)=O)s3)c2cc1OC | 0.91 | 0.03 | 4.24 | 1.26 | 1.22 | 6.27 | 18.1 | 2.99 | 12 | 4.39 |
| Cc1ccc(C(=O)NC2CCCCC2)cc1-c1ccc(C(=O)NCC2CC2)cc1 | 1.66 | 22.2 | -1 | 0.69 | -0.72 | 3.08 | 8.02 | 2.73 | 1.96 | 1.75 |
| CS(=O)(=O)CCNCc1nc(-c2ccc3ncnc(Nc4ccc(F)c(Cl)c4)c3c2)cs1 | -0.01 | 0.66 | 6.45 | 0.35 | 1.43 | 8.44 | 8.78 | 3.22 | 2.57 | 1.85 |
| COC(=O)Nc1nc2cc(Oc3ccc(NC(=O)Nc4cccc(C(=O)O)c4)cc3)ccc2[nH]1 | -2.76 | 1.29 | 3.84 | 0.42 | 1 | 3.75 | 1.25 | -0.04 | 2.04 | 0.81 |
| O=C1NC(=O)C(c2ccccc2Cl)=C1Nc1cccc(O)c1 | 0.28 | -0.32 | -0.95 | 0.71 | 0.06 | 1.46 | 5.5 | 8.17 | 10.7 | 2.04 |
| Cc1nn(C)c2cc(N(C)c3ccnc(Nc4cccc(S(N)(=O)=O)c4)n3)ccc12 | 0.81 | 0.16 | -0.2 | 0.87 | 1.23 | 9.49 | 55.3 | 7.91 | 24.3 | 2.88 |
| COc1cc2ncn(-c3cc(O[C@H](C)c4ccccc4Cl)c(C(N)=O)s3)c2cc1OC | 0.96 | 2.36 | 12.4 | 2.09 | 4.22 | 12.6 | 53.1 | 10.9 | 24.8 | 3.11 |
| CS(=O)(=O)CCN(CC#N)Cc1ccc(-c2ccc3ncnc(Nc4ccc(OCc5cccc(F)c5)c(Cl)c4)c3c2)o1 | -3.72 | -0.61 | -0.3 | 0.76 | 1.23 | 4.78 | 9.27 | 1.11 | 0.48 | 0.72 |
| COc1ccccc1Nc1ncc(-c2ccccc2)o1 | 0.53 | 0.22 | 0.86 | 2.09 | 1.9 | -1.04 | 14.1 | 1.94 | 5.2 | 1.18 |
| COc1ccc(COc2ccc(Cc3cnc(N)nc3N)cc2OC)cc1 | 3.29 | 2.12 | 0.23 | -0.2 | -1.74 | -2.62 | 2.92 | -5.52 | -1.07 | 2.12 |
| Nc1nc(-c2ccc3c(c2)C(=Cc2cc(Br)c(O)c(Br)c2)C(=O)N3)cs1 | 50.1 | 5.73 | 42.7 | -1.39 | -0.3 | – | -3.45 | – | -0.64 | 0.67 |
| CCn1c(-c2nonc2N)nc2ccncc21 | 0.12 | -0.49 | -1.56 | 0.36 | -0.69 | -0.38 | 8.47 | 5.56 | 3.95 | 2.23 |
| O=C1Nc2ccc(C(=O)c3ccco3)cc2C1=Cc1cc(Cl)c(O)c(Cl)c1 | 17.9 | 12 | 53.4 | 1.97 | 8.16 | 4.01 | 10.6 | 10.5 | 6.6 | 4.59 |
| CCn1c(-c2nonc2N)nc2c(N3CCCC3)nccc21 | 0.29 | -0.84 | 1 | -0.99 | -0.15 | -7.25 | -2.47 | -7.08 | -6.02 | -0.24 |
| O=C1NC(=O)C(c2cccc(Cl)c2)=C1Nc1ccc(O)c(Cl)c1 | 1.76 | -0.02 | 0.87 | -0.23 | -0.79 | -4.1 | 9.22 | -3.06 | 19.8 | 3.62 |
| COc1ccc(-c2ccncc2)cc1C(N)=O | -0.52 | -0.49 | 3.33 | 1.23 | 1.1 | 3.59 | 9.53 | 3.27 | 4.53 | 2.55 |
| CCn1c(-c2nonc2N)nc2cnc(Oc3cccc(NC(=O)c4ccc(OCCN5CCOCC5)cc4)c3)cc21 | 0.68 | -1.8 | 2.09 | 0.82 | 1.44 | 4.8 | 10.1 | 8.55 | 13.8 | 0.71 |
| CC1=C(C(=O)Nc2ccc3[nH]ncc3c2)C(c2ccc(Cl)c(Cl)c2)CC(=O)N1 (stereo unspecified) | -1.37 | -0.64 | -1.31 | 0.08 | -1.02 | 6.5 | 2.84 | -0.93 | 2.87 | -0.19 |
| CCCN1CCC=C(c2ccc(Nc3nc(Nc4ccccc4C(N)=O)c4cc[nH]c4n3)c(C)c2)C1 | 4.08 | 2.03 | 12.5 | 1.79 | 5.7 | 5.62 | 9.29 | 2.87 | 8.52 | 3.95 |
| CC(=O)Nc1cccc(C#Cc2cncnc2Nc2ccc(OCc3cccc(F)c3)c(Cl)c2)n1 | -0.75 | 5.22 | 9.04 | 0.35 | 2.24 | -2.62 | -1.96 | -4.28 | -0.46 | 1.99 |
| COc1ccc(-c2coc3ncnc(N)c23)cc1 | 1.01 | -0.83 | -1.2 | 0.93 | 0.22 | 1.16 | 10.4 | 5.46 | 7.65 | -0.45 |
| O=C1NC(=O)C(N2CCc3ccccc32)=C1c1ccc(Cl)cc1 | 0.77 | -1.28 | -2.25 | 1.12 | 0.55 | 5.76 | 7.18 | 1.33 | 5.15 | 3.01 |
| CN(C)c1cc2c(Nc3ccc4nc(Cc5ccccc5)[nH]c4c3)ncnc2cn1 | 0.97 | – | 2.51 | 1.83 | 2.12 | 5.71 | 10.2 | 8.08 | 7.99 | 2.69 |
| N#Cc1c(NC(=O)c2cccc3ccccc23)sc2c1CCCC2 | -0.27 | -0.51 | -1.85 | 0.72 | 0.28 | 7.26 | 9.67 | 2.47 | 12.4 | 0.12 |
| CCn1c(-c2nonc2N)nc2cncc(C(=O)N3CCNCC3)c21 | -0.88 | 0.06 | 2.39 | 2.77 | 2.41 | 4.86 | 14.2 | 6 | 6.58 | 6.79 |
